# Shown are actives, neighbours in structure and some others; about 4.6% of the full set was active somewhere.
# proKLK7 act – activates the human kallikrein-7 zymogen; P49862; purified proKLK7, EDANS-DABCYL substrate fluorescence; 100% is mature enzyme control, 0% vehicle; activation, % at 7 µM; 370,000 compounds, 0.9% hits; AID 652039;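 active = activation above the mean of all tested compounds plus 3 SD, computed per campaign excluding outliers beyond control limits, cut at about 13% in these data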
# Target sequence (P49862 whole entry, looked up): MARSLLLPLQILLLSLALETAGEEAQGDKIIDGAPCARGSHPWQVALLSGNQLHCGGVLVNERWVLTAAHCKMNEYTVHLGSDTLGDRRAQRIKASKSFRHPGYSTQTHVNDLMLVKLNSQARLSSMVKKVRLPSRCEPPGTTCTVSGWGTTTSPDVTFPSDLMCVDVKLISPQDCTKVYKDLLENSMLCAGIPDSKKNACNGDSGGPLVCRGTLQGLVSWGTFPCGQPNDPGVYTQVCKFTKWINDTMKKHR
# ADAM10 inh – inhibitors of human ADAM10; inhibition, % at 7 µM; O14672; 370,000 compounds, 0.62% hits; recombinant ADAM10, EDANS/DABCYL FRET peptide cleavage, 3 h;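 active = inhibition above a per-campaign cutoff equal to the mean of compounds falling between control-based bounds plus 3 SD, cut at about 20% in these data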;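 also: 0% = DMSO wells while the 100% control is not disclosed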
# NR3A LBD binder – modulates the human NR3A ligand-binding domain | NR3A LBD differential scanning fluorimetry, Tm shift; 0% = protein alone, 100% = glycine-bound protein | Tm shift relative to glycine control, % at 25 µM | 340,000 compounds, 2.5% hits | AID 1259313;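 active = melting temperature shift of at least 10% of the positive control shift, at one fixed dose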
# FAS-TE inh – inhibitors of human fatty acid synthase thioesterase domain; P49327; recombinant FAS-TE, OMFH fluorogenic substrate, fluorescence endpoint; inhibition, % at 15 µM; 360,000 compounds, 0.67% hits; AID 602261;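 active = compounds whose normalised, plate-corrected inhibition of enzyme fluorescence in the single-dose primary screen is 50% or more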;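 also: 0% = DMSO with enzyme and 100% = substrate without enzyme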
# ADAM17 inh – inhibitors of human ADAM17; P78536; inhibition, % at 6.95 µM; recombinant ADAM17, EDANS/DABCYL FRET peptide cleavage; AID 720648; 370,000 compounds, 0.83% hits;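 active = inhibition above the mean of compounds lying between control limits plus 3 SD, set per campaign, cut at about 8.5% in these data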;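 also: 0% = DMSO-only wells as the low control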
# The depositor's hits bear a star; / = no result shown.
SMILES,proKLK7 act,ADAM10 inh,NR3A LBD binder,FAS-TE inh,ADAM17 inh
COc1ccc2c(c1)N=C(c1[nH]c3ccccc3c1CCN1C(=O)c3ccccc3C1=O)[C@]2(O)CCN1C(=O)c2ccccc2C1=O,/,-5,/,/,-2
O=C(NCc1ccc(Cl)cc1)C1CCCN(c2ncccn2)C1 (centres undefined),0,-17,/,/,-6
O=C1NC(=S)SC1=Cc1cc(Br)ccc1O,0,12,31*,0,4
O=C(NCC(c1ccccc1)c1ccccc1)[C@H](Cc1ccccc1)NC1(C(=O)NC2CCCCC2)CCOCC1,/,7,/,/,5
CCOC(=O)[C@H]1[C@H]2COc3ccc(OC)cc3[C@@H]2N2C(=O)CN(Cc3ccc(C)cc3)C(=O)[C@@]12C,0,0,1,-5,-3
COC(=O)C1CN(Cc2cn(CCOC(C)=O)nn2)CCS(=O)(=O)N1Cc1ccccc1 (centres undefined),0,2,/,/,1
COc1ccc(-c2csc(Nc3ccc(S(N)(=O)=O)cc3)n2)cc1,0,-10,23*,15,-2
COc1ccc(NC(=O)Nc2ccc(OCC(=O)N3CCOCC3)cc2)cc1OC,0,-1,11*,-5,0
CC(Nc1nc(-c2ccccc2O)nc2ccccc12)c1ccccc1 (centres undefined),-32,0,22*,37,2
COc1ccc(N=C2NC(=O)/C(=C/c3ccc(O)c(OC)c3)S2)cc1,0,13,20*,-6,3
COc1ccc(C2CC(=O)C(c3ccc([N+](=O)[O-])cc3)=CN2Cc2ccccc2)cc1 (centres undefined),-9,-9,/,/,1
O=C(CCc1nc2cccnc2n1Cc1ccccc1)NCCc1ccc(Cl)cc1,0,3,11*,8,-2
Cc1ccccc1C(=O)N1CCN(C(=O)C(=O)c2cccc(C(F)(F)F)c2)CC1,0,0,/,/,-2
CCCc1nc2ccccc2c(C(=O)OCC(=O)Nc2cccc(S(=O)(=O)N3CCOCC3)c2)c1CC,1,32*,8,27,17*
Cn1c(CCCOc2ccc(Cl)cc2Cl)nnc1SCC(=O)Nc1ccc(F)c(Cl)c1,0,3,24*,28,0
Cc1sc2ncnc(OCC(=O)NCc3cccs3)c2c1C,0,-1,-1,-2,-3
Cc1cc(C)c2nc(NC(=O)[C@@H](NC(=O)c3cccc(S(=O)(=O)N4CCOCC4)c3)C(C)C)sc2c1,-1,-7,34*,9,1
Nc1[nH]c(C(=O)c2ccccc2)c(-c2ccc(Cl)cc2)c1C(=O)c1c[nH]c2ccc(F)cc12,0,0,/,/,-2
O=C(Nc1ccc(OC(F)(F)F)cc1)Nc1c(-c2ccc(C(F)(F)F)cc2)nc2ncccn12,1,-4,/,/,1
COc1ccc(C=NNc2ccc([N+](=O)[O-])cc2S(=O)(=O)Nc2ccccc2C(=O)O)cc1OC,0,-3,31*,42,-2
CCOc1ccc(OCCC(=O)OCC(=O)Nc2cc(S(=O)(=O)N3CCOCC3)ccc2OC)cc1,0,-6,1,11,-7
O=C(Nc1nc2cc3c(cc2s1)OCCO3)C1=COCCO1,0,-2,11*,0,-2
COc1ccc(N)cc1CN1CCN(c2ncc(Cc3ccccc3)cn2)CC1,0,2,/,/,-2
CCCCNS(=O)(=O)/C=C/c1cc2c(cc1CNC(=O)OC(C)(C)C)OCO2,0,-75,/,/,-19
COC(=O)C[C@H]1CC[C@@H]2[C@@H](COc3ccc(NC(=O)c4ccccc4)cc3C(=O)N2C)O1,0,-3,/,/,-2
SMILES,proKLK7 act,ADAM10 inh,NR3A LBD binder,FAS-TE inh,ADAM17 inh
Cc1ccc2cc3cc(C(=O)NC4CC4)oc3nc2c1,2,-166,1,1,-53
COc1ccc(-n2c(SCC(=O)Nc3ccc4c(c3)OCCO4)nnc2-c2ccccc2)cc1,0,0,/,/,0
COc1ccccc1C(=O)N(CCN(C)C)c1nc2cc(C)cc(C)c2s1,1,1,-1,-2,-1
Cc1ccc2c(c1)N(CCC(=O)NCc1ccccn1)C(=O)CO2,0,-4,42*,-9,-6
Cc1ccc(S(=O)(=O)N(C)C)cc1NC(=O)COC(=O)C1CCCC1,0,-10,21*,-7,-7
O=C(Nc1ccccc1)c1cccc(S(=O)(=O)Nc2ccccn2)c1,0,-12,16*,-7,-3
O=C(Nc1cccc(Cl)c1)C1C2CCC3C(CCC21)C3(Cl)Cl (centres undefined),-1,14,14*,35,7
CCc1nnc(NC(=O)c2ccc(-c3ccc(F)cc3)o2)s1,1,-13,16*,3,-7
CCCOc1ccc(N2C(=O)CC(N(Cc3ccc(OC)cc3)C(=S)Nc3ccccc3)C2=O)cc1 (centres undefined),0,-5,24*,3,-2
O=C(Nc1ccc(Br)cc1)c1cccc(S(=O)(=O)Nc2cnc3ccccc3c2)c1,1,13,41*,24,5
O=C(c1cc2c(ccc3ccccc32)o1)N1CCCCC1,0,-1,-1,8,-1
C[C@]12c3[nH]c4cc(-c5ccco5)ccc4c3CCN1C(=O)[C@@H](CC(=O)NCCC1=CCCCC1)C[C@@H]2C(=O)N1CCOCC1,/,/,-7,1,/
COc1ccc2ccccc2c1/C=N/NC(=O)c1sc(N)c(C#N)c1C,0,-148,17*,1,-37
Cc1ccc(-c2nnn3c2nc(NC(C)C)c2ccccc23)cc1,-10,-34,23*,12,-11
O=[N+]([O-])c1ccc(N/N=C/C=C/c2ccco2)cc1,0,8,41*,16,8
CCCN(CC(=O)Nc1ccccc1Br)CC(=O)Nc1ccc(F)c(F)c1F,0,3,-10,18,0
CC(=O)Oc1ccc(-c2csc(Nc3ccc(S(N)(=O)=O)cc3)n2)cc1,0,1,3,6,-4
O=C(N/N=C/c1ccc(N2CCOCC2)s1)c1ccccc1Br,0,-3,-2,-11,-2
O=C(c1ccccc1C(=O)N1CCN(c2ccccc2F)CC1)N1CCN(c2ccccc2F)CC1,0,2,-1,5,1
CC1CC(C#N)N(N(C)C)C1=C(C#N)C#N (centres undefined),-1,-3,17*,-7,-1
COc1ccc(-c2nn(-c3ccccc3)cc2C(=O)N(C)CC(=O)Nc2cccc(F)c2)cc1,0,10,11*,19,6
CC(=O)C(C(C)=O)c1c(Cl)c(O)c(O)c2c(C(=O)c3ccccc3)coc12,-1,32*,-15,-148,15*
Cc1ccccc1OCCCN1CCC(C(O)(c2ccccc2)c2ccccc2)CC1,1,9,/,/,6
NC(=O)c1cc(-c2csc(-c3cccnc3)n2)ccc1O,0,-4,20*,1,-5
O=C(CC1S/C(=N\S(=O)(=O)c2ccccc2)N(c2ccccc2)C1=O)Nc1ccc(F)cc1 (centres undefined),0,7,10*,16,2
COc1ccc(CCNc2ccc(C(CC(N)=O)NC(=O)c3cc(OC)ccc3OC)cc2[N+](=O)[O-])cc1 (centres undefined),0,-11,42*,8,1
COC(=O)[C@H](Cc1ccccc1)NP(=O)(OC)[C@@H](C)NC(=O)OCc1ccccc1 (some centres undefined),1,4,/,/,-1

# Screening results as filed in PubChem.
